In PubChem BioAssay (NCATS):
Results filed as inconclusive are left out. A number with no mark means an inactive call. Active and inactive are the calls of the source. Calls follow the shape of the dose curve; as a rule, active = well fitted cell-killing curve with a large enough effect; inconclusive = small, poorly fitted or top-dose-only effect; inactive = flat fitted curve, though single readings scatter.

Assay: qHTS of pediatric cancer cell lines to identify multiple opportunities for drug repurposing: Primary screen for U-2 OS cells (AID 1347096); also: nearly all actives have a fitted effect of over 50% in size
Settings: U-2 OS viability, CellTiter-Glo luminescence, 48 h; series mostly up to 46 µM; activity change, negative = cytotoxic: at the top concentration
Text: Drug repurposing or repositioning has been offered as a strategy for drug development in oncology programs. This approach has special potential for childhood cancers and other rare or orphan diseases, where the expected return on new drug development has been a disincentive to pharmaceuticals.
In this project we exploit the poly-pharmacology of drugs to discover new indications via phenotypic screening of a panel of 19 well-characterized cell lines derived from solid tumors seen in children and adolescents. The goal is to identify approved drugs with previously unrecognized anticancer properties that has the potential to reveal new mechanisms and biological processes involved in carcinogenesis or drug resistance. We employed a titration-based paradigm (quantitative high-throughput screening or qHTS), where all compounds were tested at multiple concentrations for their effect on cell viability. Concentration-response curves (CRCs) were derived directly from the primary screen, and both potency and efficacy values were used to identify compounds with robust bioactivity profiles. We screened the NIH Chemical Genomics Center (NCGC) Pharmaceutical Collection (NPC) and Mechanism Interrogation Plate (MIPE) small molecule collections of approved and investigational compounds against these cell lines; and measured metabolically active cells after 48 hours of compound treatment as a proxy for cell viability.
Assay Submitter: Nathalia J. Martinez, National Center for Advancing Translational Sciences, National Institutes of Health, Rockville, MD, USA; email: natalia.martinez@nih.gov
[1] Shen, M et al. Quantitative high-throughput phenotypic screening of pediatric cancer cell lines identifies multiple opportunities for drug repurposing. Oncotarget 2017 Dec 19;9(4):4758-4772. PMID 29435139.
The cells were obtained from University of North Carolina (UNC), Pediatric Preclinical Testing Program (PPT), and Coriell Institute (CI).
qHTS cell viability assay:
Cells were assayed in growth media at a density of 500-1,000 cells/well. Five microliters of cells were dispensed into 1,536-well, white, solid-bottom, TC-treated plates (Greiner Bio One) using a multidrop dispenser and incubated at 37 degrees C, 5% CO2, under a humidified atmosphere for 5 hours. Twenty-three nanoliters of compounds and controls (neutral control DMSO or positive control bortezomib at final concentration of 2.3 µM) were subsequently transferred by Kalypsys pintool. For primary screens, the MIPE collection was tested at 11-point dilutions (final concentrations range from 0.78 nM to 46 µM) and the NPC collection at 8-point dilutions (final concentrations range from 0.59 nM to 46 µM). Compounds tested in follow-up screens were assayed at 11-point dilutions. Cells were incubated for 48 hours, followed by addition of 3 µL of CellTiter-Glo (Promega). After a 15 min incubation at room temperature, samples were analyzed for luminescence intensity using a ViewLux High-throughput CCD imager equipped with clear filters.
Potency is read from the fitted curve at half-maximal effect.

Structure (SMILES) | activity change, negative = cytotoxic [%] | Potency
CCCCN1CCC(CNC(=O)c2c3n(c4ccccc24)CCCO3)CC1 | -19.6 | 
CC(C)Nc1cc(C(F)(F)F)cc2nc(NC(=O)c3cccnc3)nn12 | 6.39 | 
COc1ccc(-n2nc(C(N)=O)c3c2C(=O)N(c2ccc(N4CCCCC4=O)cc2)CC3)cc1 | 13.5 | 
O=C(c1ccc(Nc2nccc(-c3cc4ccccc4s3)n2)cc1)N1CCC(N2CCCC2)CC1 |  | 23.5 µM (active)
CN1CCN(c2ccc3nc(-c4c(N)c5c(F)cccc5[nH]c4=O)[nH]c3c2)CC1 |  | 18.7 µM (active)
CNc1nccc(-c2cccnc2Oc2cc(C(=O)Nc3cccc(C(F)(F)F)c3)ccc2C)n1 |  | 11.8 µM (active)
NC(=O)c1c(OCc2c(F)cc(Br)cc2F)nsc1NC(=O)NCCCCN1CCCC1 | 9.73 | 
Cc1ccc(NC(=O)C2(c3ccc4c(c3)OC(F)(F)O4)CC2)nc1-c1cccc(C(=O)O)c1 |  | 0.59 µM (active)
Nc1nc(-c2nn(Cc3ccccc3F)c3ncccc23)nc(N)c1N1CCOCC1 | -1.85 | 
CC=C1NC(=O)[C@H]2CSSCCC=C[C@H](CC(=O)N[C@H](C(C)C)C(=O)N2)OC(=O)[C@H](C(C)C)NC1=O |  | 0.0296 µM (active)
COc1cc2c(Oc3ccc4[nH]c(C)cc4c3F)ncnc2cc1OCCCN1CCCC1 | 10.6 | 
Cc1ccc(C(=O)Nc2ccc(CN3CCN(C)CC3)c(C(F)(F)F)c2)cc1C#Cc1cnc2cccnn12 |  | 5.9 µM (active)
Nc1ccccc1NC(=O)c1ccc(CNC(=O)OCc2cccnc2)cc1 |  | 1.87 µM (active)
Cc1cnc(Nc2ccc(F)cc2Cl)nc1-c1c[nH]c(C(=O)N[C@H](CO)c2cccc(Cl)c2)c1 |  | 7.43 µM (active)
CCS(=O)(=O)c1cccc(-c2cc(C(=O)NC3CCN(C)CC3)c(C)c3[nH]c4ncc(C)cc4c23)c1 |  | 14.8 µM (active)
COc1cccc2c(NCc3ccccc3)nc(-n3c(N)nc4ccccc43)nc12 |  | 9.35 µM (active)
CCN1CCN(Cc2ccc(-c3cc4c(N[C@H](C)c5ccccc5)ncnc4[nH]3)cc2)CC1 |  | 18.7 µM (active)
Cc1c(C)n(Cc2ccc(-c3ccccc3C(=O)O)cc2)c2ccc(C(=O)N[C@@H](C)c3ccc([N+](=O)[O-])cc3)cc12 | -15.3 | 
NC(=O)c1cccc2cn(-c3ccc([C@@H]4CCCNC4)cc3)nc12 | 20.6 | 
COc1cccc(-c2ccc(NC(=O)C3=C(C(=O)O)CCC3)c(F)c2)c1 | 1.52 | 

Structure (SMILES) | activity change, negative = cytotoxic [%] | Potency
CC=CC1=C(C(=O)O)N2C(=O)[C@H](NC(=O)[C@H](N)c3ccc(O)cc3)[C@@H]2SC1 | 13.7 | 
CC[C@@]1(O)C(=O)OCc2c1cc1n(c2=O)Cc2cc3cc(O)ccc3nc2-1 | 12.6 | 
COc1ccc(C(=O)CC2(O)C(=O)Nc3c(Cl)ccc(Cl)c32)cc1 (stereo not given) | -14.9 | 
CC(C)(C)c1cc(NC(=O)Nc2ccc(-c3cn4c(n3)sc3cc(OCCN5CCOCC5)ccc34)cc2)no1 | -16.8 | 
O=C(C=Cc1cccnc1)NCCCCC1CCN(C(=O)c2ccccc2)CC1 |  | 0.118 µM (active)
Cc1nc2ccc(CN(C)c3ccc(C(=O)N[C@@H](CCC(=O)O)C(=O)O)s3)cc2c(=O)[nH]1 | 15.7 | 
CC(C)[C@H](C(=O)Nc1ccc(C(=O)NO)cc1)c1ccccc1 |  | 1.18 µM (active)
Cc1cc(Nc2cc(N3CCN(C)CC3)nc(Sc3ccc(NC(=O)C4CC4)cc3)n2)n[nH]1 | 15.8 | 
Cc1ccc(S(=O)(=O)Nc2cc(Cl)ccc2C(=O)Nc2nc(-c3ccccc3)cs2)cc1 | 2.09 | 
Nc1nc(Nc2ccc(S(N)(=O)=O)cc2)nn1C(=O)c1c(F)cccc1F | 17.8 | 
O=C(C=Cc1cccc(S(=O)(=O)Nc2ccccc2)c1)NO |  | 5.4 µM (active)
Cc1cc(Nc2cc(N3CCN(C)CC3)nc(C=Cc3ccccc3)n2)n[nH]1 |  | 34 µM (active)
Cc1c(Cn2c(C)nc3c(C(=O)O)cc(N4CCOCC4)cc32)cccc1C(F)(F)F | -3.38 | 
C1Cc2[nH]nc(-c3nn[nH]n3)c2C1 | 8.3 | 
CCC1=C[C@@H]2CN(C1)Cc1c([nH]c3ccccc13)[C@@](C(=O)OC)(c1cc3c(cc1OC)N(C)[C@@H]1[C@@](O)(C(=O)OC)[C@H](OC(C)=O)[C@]4(CC)C=CCN5CC[C@]31[C@@H]54)C2 | 2.63 | 
CCC(=C(c1ccccc1)c1ccc(OCCN(C)C)cc1)c1ccccc1 | -20.4 | 
CCOc1cc2ncc(C#N)c(Nc3ccc(F)c(Cl)c3)c2cc1NC(=O)C=CCN(C)C | 10.1 | 
CC[C@H]1CN2CCc3cc(OC)c(OC)cc3[C@H]2C[C@@H]1C[C@@H]1NCCc2cc(OC)c(OC)cc21 |  | 1.18 µM (active)
O=C(O)C1(Cc2cccc(Nc3nccs3)n2)CCC(Oc2cccc(Cl)c2F)CC1 (stereo not given) | -10.4 | 
Clc1ccc2ncc(-c3cccc(NC4CNC4)n3)n2c1 | 6.71 | 
